Hit rate of the full screen: of about 310,000 compounds, about 14,000 (4.5%) showed an effect of 50% or more. The effect is printed as a negative number. The entries come from a sample that favours strong results as a whole.
Each compound was assayed against human ether-à-go-go-related gene (hERG) potassium channel (human, UniProt Q12809) (assay: primary screen, population patch clamp on CHO cells stably expressing hERG; higher = less effect of the substance).
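Note: peak tail current of the secondary pulse compared with the same well before compound.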

human ether-à-go-go-related gene (hERG) potassium channel, sequence (Q12809 whole entry, looked up): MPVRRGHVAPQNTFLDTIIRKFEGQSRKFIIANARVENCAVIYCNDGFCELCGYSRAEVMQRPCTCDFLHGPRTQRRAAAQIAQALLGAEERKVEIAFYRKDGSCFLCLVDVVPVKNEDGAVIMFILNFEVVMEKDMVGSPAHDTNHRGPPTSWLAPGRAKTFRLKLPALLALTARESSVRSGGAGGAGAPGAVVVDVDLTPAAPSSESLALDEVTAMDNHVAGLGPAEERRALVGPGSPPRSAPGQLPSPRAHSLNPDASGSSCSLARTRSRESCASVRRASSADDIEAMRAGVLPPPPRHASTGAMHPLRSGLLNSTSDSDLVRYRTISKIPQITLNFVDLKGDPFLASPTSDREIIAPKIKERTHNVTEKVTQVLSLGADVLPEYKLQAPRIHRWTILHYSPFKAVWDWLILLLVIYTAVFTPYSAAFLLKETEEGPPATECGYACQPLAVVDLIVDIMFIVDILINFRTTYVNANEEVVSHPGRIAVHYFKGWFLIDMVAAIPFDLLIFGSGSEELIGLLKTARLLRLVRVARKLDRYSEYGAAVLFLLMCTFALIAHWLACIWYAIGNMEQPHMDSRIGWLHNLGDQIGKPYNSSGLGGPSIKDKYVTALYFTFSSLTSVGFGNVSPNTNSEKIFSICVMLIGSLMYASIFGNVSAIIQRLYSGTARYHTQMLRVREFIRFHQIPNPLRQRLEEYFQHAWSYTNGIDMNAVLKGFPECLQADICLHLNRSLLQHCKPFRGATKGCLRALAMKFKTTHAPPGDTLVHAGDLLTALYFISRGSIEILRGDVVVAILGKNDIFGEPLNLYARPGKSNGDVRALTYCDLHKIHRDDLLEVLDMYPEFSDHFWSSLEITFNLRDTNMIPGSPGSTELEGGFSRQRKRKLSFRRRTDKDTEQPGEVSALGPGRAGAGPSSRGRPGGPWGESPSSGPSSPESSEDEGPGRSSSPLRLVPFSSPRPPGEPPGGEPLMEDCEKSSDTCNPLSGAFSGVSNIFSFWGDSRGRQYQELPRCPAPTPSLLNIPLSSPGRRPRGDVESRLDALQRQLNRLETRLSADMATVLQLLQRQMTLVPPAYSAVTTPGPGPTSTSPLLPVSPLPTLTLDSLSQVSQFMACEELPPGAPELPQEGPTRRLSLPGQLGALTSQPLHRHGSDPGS

Compared with `O=C1CC(N2CCN(S(=O)(=O)c3ccccc3)CC2)C(=O)N1c1ccccc1` (stereo not shown), `O=c1cc(N2CCN(Cc3ccccc3)CC2)[nH]c(=O)n1-c1ccc(Br)cc1` is lower in “hERG current change (%, negative = inhibition) at 10uM” value: 1.87% for the first, -10.7% for the second.

First: O=c1c2c3c(sc2n2cnnc2n1CCc1ccccc1)CCCC3
Second: CN(C)CCCN(C(=O)c1ccc(S(=O)(=O)N2CCc3ccccc3C2)cc1)c1nc2c(F)cccc2s1.Cl
The “hERG current change (%, negative = inhibition) at 10uM” value of the first is lower: -20.5% for the first, 4.85% for the second.

Going from `CCOC(=O)c1cnn(-c2ccc(C)cc2)c1N` to `CCOC(=O)N1CCN(S(=O)(=O)c2ccc(C(=O)N(CCN(CC)CC)c3nc4c(C)cccc4s3)cc2)CC1.Cl`, the “hERG current change (%, negative = inhibition) at 10uM” value falls from -1.1% to -24.3%.

Compared with `CN(C)CCCN(C(=O)c1ccc(S(=O)(=O)N2CCCC2)cc1)c1nc2c(F)cc(F)cc2s1.Cl`, `CN(C)CCCN(C(=O)c1ccc(S(=O)(=O)N2CCCCCC2)cc1)c1nc2c(F)cc(F)cc2s1.Cl` is lower in “hERG current change (%, negative = inhibition) at 10uM” value: -44.3% for the first, -69.6% for the second.

First: Cc1ccc2sc(N(CCCN(C)C)C(=O)c3ccc(S(=O)(=O)N4CCCCCC4)cc3)nc2c1C.Cl
Second: CN(C)CCCN(C(=O)c1ccc(S(=O)(=O)N2CCCCCC2)cc1)c1nc2c(F)cccc2s1.Cl
The “hERG current change (%, negative = inhibition) at 10uM” value of the first is higher: -23.4% for the first, -66.2% for the second.

First: CN(C)CCCN(C(=O)c1ccc(S(=O)(=O)N2CCc3ccccc3C2)cc1)c1nc2c(F)cc(F)cc2s1.Cl
Second: CCOC(=O)N1CCN(S(=O)(=O)c2ccc(C(=O)N(CCCN(C)C)c3nc4c(F)cc(F)cc4s3)cc2)CC1.Cl
The “hERG current change (%, negative = inhibition) at 10uM” value of the first is higher: -15.2% for the first, -51.3% for the second.

Going from `CCOc1cccc2sc(N(CCN(CC)CC)C(=O)c3ccc(S(=O)(=O)N4CCCCC4)cc3)nc12.Cl` to `CCOc1cccc2sc(N(CCN(CC)CC)C(=O)c3ccc(S(=O)(=O)N4CCCC4)cc3)nc12.Cl`, the “hERG current change (%, negative = inhibition) at 10uM” value rises from -62.4% to -24.2%.

Going from `CCOc1cccc2sc(N(CCCN(C)C)C(=O)c3ccc(S(=O)(=O)N4CCCCCC4)cc3)nc12.Cl` to `CN(C)S(=O)(=O)c1ccc(C(=O)Nc2ccccc2OC(F)(F)C(F)F)cc1`, the “hERG current change (%, negative = inhibition) at 10uM” value falls from 7.67% to -16.6%.

First: NC(=O)C1(N2CCCCC2)CCN(C2CC(=O)N(Cc3ccc(N4CCCC4=O)cc3)C2=O)CC1 (stereo not shown)
Second: O=c1cc(CN2CCN(c3cccc(C(F)(F)F)c3)CC2)nc2sccn12
The “hERG current change (%, negative = inhibition) at 10uM” value of the first is higher: 5.32% for the first, -46.3% for the second.

In the case of `C#CCNc1ccncc1S(=O)(=O)NC(=O)NC(C)C.O=[N+]([O-])O`, the “hERG current change (%, negative = inhibition) at 10uM” value is reported as -1.14%.

— article PMC4336329 (PLoS ONE, 2015)
